# Many of the other results were omitted from the sample, so hits are more common in it than they were.
# AmpC inh no detg: AmpC beta-lactamase inhibition without detergent. AmpC nitrocefin hydrolysis, absorbance 480 nm, 0.0001% Triton. AID 485341. 0.52% of 330,000 active. Potency, µM (series often up to 57.1 µM), without a hit: at the highest dose activity change, negative = inhibition, most hits filed as inhibitors;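 further: potency means the concentration at half of the fitted maximal effect; plate controls were no compound for no effect and no enzyme for full effect; nearly all actives have a fitted effect of over 20% in size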
# Target sequence (P00811 whole entry, looked up): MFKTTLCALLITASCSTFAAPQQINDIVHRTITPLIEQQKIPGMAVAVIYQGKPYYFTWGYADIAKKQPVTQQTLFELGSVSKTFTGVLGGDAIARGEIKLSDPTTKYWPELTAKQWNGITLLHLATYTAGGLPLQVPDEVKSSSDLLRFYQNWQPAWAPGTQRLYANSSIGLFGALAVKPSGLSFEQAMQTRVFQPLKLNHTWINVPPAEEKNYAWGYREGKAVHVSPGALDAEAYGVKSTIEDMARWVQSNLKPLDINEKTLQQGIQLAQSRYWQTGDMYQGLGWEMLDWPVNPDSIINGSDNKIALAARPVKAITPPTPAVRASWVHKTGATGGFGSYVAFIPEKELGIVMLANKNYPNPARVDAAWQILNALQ
#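 AmpC (5.3 nM in the dispensed reagent) in 20 mM phosphate pH 7.0 with 0.01% (detergent screen) or 0.0001% Triton X-100 was preincubated with compounds for 15 min at room temperature. Nitrocefin was then added from an 800 uM solution, and hydrolysis was followed at 480 nm.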
# NS1 inh: influenza NS1 inhibition | Potency, µM (highest dose often 46.1 µM), for the others: at the top dose activity, positive = more growth | 0.4% of 270,000 active | AID 2326; calls by dose curve; further: potency means the concentration at half of the fitted maximal effect; actives are rising curves; nearly all actives have a fitted effect of over 50% in size
#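 Read-out: OD600 growth recovery of NS1-expressing budding yeast. Cells grown overnight at 30C in -URA glucose medium, washed, resuspended and diluted 1:100 in 2% galactose assay medium, pH 6.0. Same strain lacking NS1 served as positive control.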
# CHX counter: counter-screen hit for Shiga toxin inhibitors, cycloheximide; cell reporter, cycloheximide protein synthesis inhibition counterscreen; max response, %; 12% of 300,000 active; in the data active means max response mostly above about 13%, no sharp cut-off; inactive means mostly below about 14%; further: read at 38.3 µM for the half of the compounds with a filed dose; 0% is about no effect
# AmpC detergent: blocks E. coli AmpC beta-lactamase in detergent assay; Potency, µM (series often up to 114 µM), for the others: top-dose activity change, negative = inhibition, most hits filed as inhibitors; 0.041% of 370,000 active; AmpC hydrolysis of nitrocefin, absorbance 480 nm, 0.01% Triton; P00811;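 further: potency means the concentration at half of the fitted maximal effect; 0% = no-compound wells and -100% = no-enzyme wells; nearly all actives have a fitted effect of over 25% in size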
#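 20 mM phosphate pH 7.0 + 0.01% (detergent screen) or 0.0001% Triton X-100; 5.3 nM AmpC reagent; cpd preinc 15 min RT; nitrocefin (800 uM stock) to start; A480 q20 s × 4 min; Activity was normalised to no-enzyme and no-compound control wells.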
# Shiga toxin inh: inhibitors of Shiga toxin in Vero cells; Vero cells, Shiga toxin protein synthesis inhibition reporter; inhibition, % at 38.7 µM; 9.2% of 290,000 active; in the data active means inhibition mostly above about 28%, no sharp cut-off; inactive means mostly below about 43%; further: 0% is about no effect
# Active calls of the source: *; u = inconclusive; x = no result given; + = active, no number. Unless noted, the call rests on the fitted dose curve; in most records, active means well fitted curve in the direction sought with a large enough effect; inconclusive means small, poorly fitted or top-dose-only effect, or another doubt; inactive means no such curve, though single readings can be large; an effect the other way counts as inactive or inconclusive.
SMILES,AmpC inh no detg,NS1 inh,CHX counter,AmpC detergent,Shiga toxin inh
CC(=O)C[C@H](c1ccccc1)c1c(O)c2ccccc2oc1=O,x,x,-2.8,x,3.2
Cc1ccsc1C(=O)N(C)C1CCS(=O)(=O)C1 (configuration not stated),-5.9%,x,x,-5.1%,x
Cc1scc(C(=O)N/N=C/c2ccc(OC(C)C)cc2)c1C,-50.2%,-12.9%,44.2*,-12.2%,114.8*
COC(=O)c1c(-c2ccc(Cl)cc2)noc1N1CCN(c2cccc(C)c2C)CC1,x,x,x,21.0%,x
CCOc1ccccc1CN1CCNC(=O)C1CC(=O)NCCCn1cccn1 (configuration not stated),36.6%,-3.7%,-0.9,1.0%,-4.8
Cc1nc2c(-c3ccccc3)c(C)nn2c(C)c1CCC(=O)NCc1ccc(F)cc1,x,x,x,1.0%,x
CN(C)c1ccc(C(CNC(=O)c2cccs2)N(C)C)cc1 (configuration not stated),-19.4%,4.8%,50.3*,-4.1%,50.6*
Cc1cc2c(s1)c1cnn(Cc3c(F)c(F)cc(F)c3F)c(=O)c1n2C,x,x,7.5,x,15.8
CCOc1ccc(C(=O)NC(=S)NCCCN2CCOCC2)cc1,6.8%,-2.9%,-2.4,u,-4.3
C/C(=N\NC(=O)Cc1cccn1C)c1ccco1,1.0%,4.1%,13.8,3.0%,33.3
CCOc1ccccc1Nc1sc(C(=O)c2ccc(Cl)cc2)c(N)c1C(=O)NCCc1ccccc1,x,x,x,8.4%,x
Nc1c(C(=O)O)sc2nc(-c3ccccc3)c3c(c12)CCCC3,-44.6%,22.7%,0.6,-2.7%,-5.4
O=[N+]([O-])c1ccccc1N/N=C/c1cc2ccccc2nc1Cl,-16.9%,13.7%,38.1,-0.9%,+
COc1ccc(Cl)cc1S(=O)(=O)NCc1ccc2c(c1)CCN2C(=O)c1cccc(C)c1,x,x,x,15.4%,x
COc1cc(NC(=O)c2cccs2)c(C(=O)OCC(=O)c2cc(C)n(-c3ccc(F)cc3)c2C)cc1OC,-26.5%,10.9%,123.1*,u,98.0*
O=C(NCCCN1CCOCC1)C(=O)N/N=C/c1ccccc1Cl,-0.2%,2.9%,18.8*,3.3%,21.4
COc1ccc(-c2nc3ccccn3c2NCc2ccc3c(c2)OCO3)cc1,-29.9%,4.0%,22.3*,-3.8%,49.4*
O=C1CC(c2ccco2)=Nc2ccccc2N1,-11.1%,0.8%,11.3*,-4.0%,4.3
Nc1[nH]n(-c2ccccc2)c(=O)c1N=Nc1ccc2c(c1)OCO2,-26.3%,0.3%,36.3*,-5.0%,121.3*
c1ccc(CCc2nn3c(C4COc5ccccc5O4)nnc3s2)cc1 (configuration not stated),23.8%,x,24.3*,u,35.2*
Cc1ccc(/C=N/NC(=S)NC(C)C)o1,-21.5%,15.9%,8.5,-5.4%,24.2
NCCNC(=S)S,x,-30.2%,x,x,x
N#C/C(=C\c1ccccc1O)C(=O)Nc1ccccn1,-17.3%,-6.3%,21.2*,4.6%,81.6*
CN(C)/C=C/C(=O)c1ccc([N+](=O)[O-])c(CS(=O)(=O)c2ccc(Cl)cc2)c1,u,16.3%,-4.8,u,-3.4
Cc1ccc(C)c(OCCNc2ncccc2[N+](=O)[O-])c1,-20.8%,-43.4%,11.8,7.9%,16.3
SMILES,AmpC inh no detg,NS1 inh,CHX counter,AmpC detergent,Shiga toxin inh
Cc1ccc(CNc2ccc3c(c2)nc(C)n3C)cc1,12.8%,11.2%,30.2*,6.5%,x
CCc1cccc(NC(=O)CCS(=O)(=O)c2cc3c4c(c2)CCN4C(=O)CC3)c1,x,x,x,1.3%,x
O=C(NCc1cccc(F)c1)c1noc2c1CCCC2,-11.1%,-2.1%,39.0*,-9.3%,54.3*
O=C(Nc1cccnc1)OCc1ccccc1,-9.6%,-1.2%,18.6*,-3.8%,35.9
CN(C)Cc1c(O)ccc2cc(-c3nc4ccccc4n3C)c(=O)oc12,-6.7%,u,20.1*,-5.0%,33.0
O=C(Nc1cnn(Cc2ccc(Cl)cc2Cl)c1)c1noc2c1CCCC2,u,x,14.3*,u,11.2
Cc1sc(=NC(=O)c2ccco2)n(C)c1-c1ccccc1,106.1%,-75.2%,40.1*,u,52.3*
